Seven compounds from PubChem BioAssay (NCI) can be followed below.

Structures are written as SMILES. About 83,000 compounds went through this panel and 20% of them were active in at least one assay; those are over-represented in the sample as a whole.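 For each line, cells grew in 96-well plates with the test compound present at a single concentration for 48 hours.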 The source made the active and inactive calls. The calls were made as follows: active = growth percent below 10; inactive = the rest.

The experiment relates to OVCAR-8 ovarian. Nature of the experiment: NCI-60 one-dose screen, 48 h (100 = growth as untreated, 0 = no growth, -100 = all killed). To be noted: 10 µM unless noted.
As for `COc1ccccc1-n1c(SCc2cc(OC)c(OC)c(OC)c2)nc2ccc(Cl)cc2c1=O`, the growth was 55.3% (inactive).

Regarding `C[C@@H](Oc1cc(-c2cnn(C3CC4(CCCNC4)C3)c2)cnc1N)c1c(Cl)ccc(F)c1Cl` (some centres not stated), the growth was 43.4% (inactive).

Turning to `Cn1c2ccc(Cl)cc2c2nn(C(=O)c3ccccc3)c(=O)nc21`, the growth was 101% (inactive).

Regarding `CC(C)(C)[Si](C)(C)OC1[C@@H](COC(=O)NC(=O)CCl)O[C@@H](n2cnc3c(N)ncnc32)[C@H]1O[Si](C)(C)C(C)(C)C` (some centres not stated), the growth is -7.49% (active).

For the compound `CC1=CN2C(=NC3=C(CCCC/C3=C\c3ccccc3)C2c2ccccc2)S1` (configuration not stated), the growth was 102% (inactive).

For the compound `Nc1c(Br)cc(Br)cc1-c1n[nH]c(=O)[nH]c1=O`, the growth was 105% (inactive).

As to `c1ccc(-c2nc(N3CCOCC3)c3c4c(sc3n2)CCCCCC4)nc1`, the growth was 42.4% (inactive).
